Assay outcomes from PubChem.
This is a sample that favours compounds with a hit; in the whole collection about 12% have one here.
Sm TGR block: inhibitors of Schistosoma mansoni thioredoxin glutathione reductase; purified TGR, DTNB reduction, TNB absorbance 405 nm; Potency, µM (doses to about 114 µM), for inactives: at the highest dose activity change, negative = inhibition, hits mostly inhibitors; hit rate 3% among 360,000; AID 485364; active means well fitted inhibition curve with a large enough effect; inconclusive means small, poorly fitted or top-dose-only effect; inactive means no such curve, though single readings can be large or run the other way; further: potency means the concentration at half of the fitted maximal effect; on the % scale 0 is the no-effect control and ±100 the full control effect; nearly all actives have a fitted effect of over 60% in size
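TGR 20 nM + NADPH 100 uM (dispensed conc.), cpd preinc 15 min RT; start with NADPH (500 uM addition) then DTNB (15 mM addition). Kinetic TNB absorbance, 405 nm filter. Four-parameter Hill fit across titration.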
Shiga inhibitor: Shiga toxin inhibition; Vero cells, Shiga toxin protein synthesis inhibition reporter; inhibition, % at 38.7 µM; hit rate 9.2% among 290,000; AID 2315; in the data active means inhibition mostly above about 28%, no sharp cut-off; inactive means mostly below about 43%; further: 0% is about no effect
FMDV inh: blocks foot and mouth disease virus | FMDV antiviral cell-based qHTS | Potency, µM (titrated, usually from 57.9 µM), for inactives: top-dose activity change, negative = inhibition, usual class: inhibitors | hit rate 1.2% among 410,000; calls by dose curve; tested in HEK293T cells; further: read-out not given here; potency means the concentration at half of the fitted maximal effect; on the % scale 0 is the no-effect control and ±100 the full control effect; nearly all actives have a fitted effect of over 45% in size
CHX counter: counter-screen hit for Shiga toxin inhibitors, cycloheximide; cell reporter, cycloheximide protein synthesis inhibition counterscreen; max response, %; hit rate 12% among 300,000; AID 2314; in the data active means max response mostly above about 13%, no sharp cut-off; inactive means mostly below about 14%; further: read at 38.3 µM for the half of the compounds with a filed dose; 0% is about no effect
* = called active by the depositor; ? = inconclusive; · = no result given; ! = a repeat was not active.

SMILES | Sm TGR block | Shiga inhibitor | FMDV inh | CHX counter
COC(=O)c1ccc(Cn2nnc3sc4c(c3c2=O)CCC(C)C4)cc1 (stereo unspecified) | 12% | · | 5% | ·
O=C(Cn1nc(-c2ccccc2)nc(Cc2ccccc2)c1=O)Nc1ccccc1 | -3% | · | 5% | ·
O=C(CC(c1ccco1)S(=O)(=O)c1ccccc1)c1ccccc1 (stereo unspecified) | ? | 110* | 72% | 42*
CNC(=O)c1nnsc1S(=O)c1ccc(Cl)cc1 (stereo unspecified) | 0.32µM* | 98* | ? | 55*
CCCCNC(=S)N/N=C/c1sccc1C | -3% | 36 | 0% | 9
CCOC(=O)N1CCN(C(=O)c2cc3cc(C)ccc3[nH]2)CC1 | 6% | -5 | 15% | -1
COc1ccc(C(=O)NCCOc2cccc(OC)c2)cc1 | · | 35 | 26% | 15
CN(C)c1ccc(C=C2C(=O)OC(C)(C)OC2=O)cc1 | 0% | 18 | 3% | 5
COc1ccc(CNc2oc(-c3ccc(COc4ccccc4C)o3)nc2C#N)cc1 | -2% | · | -8% | ·
CC1N=C2c3ccccc3N=C(SCC(=O)NCc3ccc(Cl)cc3)N2C1=O (stereo unspecified) | 11% | · | -19% | ·
c1ccc(C(c2ccccc2)N2CCC3(CCNCC3)CC2)cc1 | · | · | -18% | ·
Clc1nc(-c2cccnc2)nc2scc(-c3ccccc3)c12 | -3% | 40* | 14% | 29*
CCCC[n+]1cc(/N=C(\[O-])OC)on1 | -1% | -7 | 11% | -1
COc1ccc2cc3cc(C(=O)NCc4ccco4)oc3nc2c1 | ? | -6 | 10% | -1
CC(/C=N/NC(=O)c1cc(-c2ccc(C)s2)[nH]n1)=C\c1ccccc1 | -12% | -15 | -1% | 9
Cc1cc(C)c(S(=O)(=O)/N=C2\C=C(NS(=O)(=O)c3ccccc3)C(=O)c3ccccc32)c(C)c1 | -3% | -2 | 49% | -1
CCCCn1cnc2cc(NCc3ccc(OCC)cc3)ccc21 | 7% | · | -10% | ·
COc1ccc(CCNC(=O)CCc2c(C)c3cc4c(C)coc4c(C)c3oc2=O)cc1OC | -9% | · | -11% | ·
CCc1cc2ccccc2nc1Cl | · | -8 | -23% | -4
Cc1ccc(NC(=O)c2ccc3nccnc3c2)c(C)c1 | 56µM* | 31* | 21% | 23*
COCCn1c(SCC(=O)c2ccccc2)nc2cc(C(=O)NC3CCCC3)ccc2c1=O | 2% | · | -4% | ·
O=C(COC(=O)c1ccc([N+](=O)[O-])cc1)Nc1ccc(Cl)cn1 | 8% | · | -18% | ·
CCCC(=O)Nc1ccc(C(=O)NCCc2ccc(F)cc2)cc1 | 2% | 19 | 25% | 24*
CCOc1ccccc1N(CC)C(=O)c1cc2c(=O)n(CC)c3ccccc3c2s1 | -9% | · | ? | ·
Cn1cnnc1Sc1ccc(CN2CCOc3ccc(C4=CCCCC4)cc3C2)o1 | · | · | -14% | ·
SMILES | Sm TGR block | Shiga inhibitor | FMDV inh | CHX counter
O=C(Nc1nc(=O)c2ccccc2s1)c1ccccc1 | 16% | 95* | 0% | 46*
O=S(=O)(c1ccc2nc(Nc3ccccc3)ccc2c1)N1CCCCC1 | -16% | 26 | -7% | 14*
O=C(NCc1ccccn1)C(=O)NCC1OCCN1C(=O)c1ccc(Cl)cc1 (stereo unspecified) | · | · | 1% | ·
COc1ccc(CNc2nc3c(c(=O)n(C)c(=O)n3C)n2Cc2ccccc2Cl)cc1 | -1% | · | -8% | ·
CCNc1ncc2nc(-c3ccc(Cl)cc3)c(=O)n(C[C@H]3CCCO3)c2n1 | · | · | -15% | ·
CCOc1cc(CN2CCN(Cc3ccc(C)o3)C(CCO)C2)ccc1OC (stereo unspecified) | · | -12 | -8% | 10
COc1ccc(-n2nc(C)cc2N)cc1 | 21% | 10 | 0% | -1
CCOc1cc(C(=O)Nc2ccc3c(c2)n(C)c(=O)c(=O)n3C)cc(OCC)c1OCC | 14% | · | -20% | ·
Cc1ccc(C)c(OCC(=O)OCC(=O)Nc2c(C)nn(-c3ccccc3)c2C)c1 | 5% | · | -2% | ·
O=C(CSc1ccc(Cl)cc1)NCc1ccco1 | -14% | 34 | 35% | 32*
CN1CCc2c(sc(NC(=O)C3COc4ccccc4O3)c2C(N)=O)C1 (stereo unspecified) | -18% | 32 | 16% | 22*
Cc1cc(=O)n2[nH]c(-c3ccsc3-n3c(C)ccc3C)cc2n1 | 20µM* | 9 | -28% | 33
Cc1ccc(N=Cc2ccc(N(C)C)cc2)cc1 | -8% | -12 | -14% | 7
Clc1ccc(-n2ncc3c(N4CCCCCC4)ncnc32)cc1 | 2% | 33 | ? | 21*
CC(C)c1nn2c(=O)cc(COC(=O)c3ccc(NC(=O)COc4ccccc4)cc3)nc2s1 | 10% | · | 8% | ·
Cc1ccc(-c2cc(C(=O)Nc3nccs3)c3ccccc3n2)o1 | 7.1µM* | -5 | -22% | -2
O=C(Nc1ccc(N2CCOCC2)cc1)c1cc2ccccc2o1 | ? | 76* | -15% | 54*
CCN1CCN(c2cc(C)c3cc(NC(=O)c4ccc(OC)c(OC)c4)ccc3n2)CC1 | 0% | -17 | 9% | 4
CNc1nc(-c2ccc3c(c2)CCN3C(=O)c2cccc(F)c2)cs1 | -6% | 59* | -22% | 44*
N#CCSc1nnc(COc2cccc3ccccc23)n1-c1ccccc1 | -27% | -9 | 14µM* | -3
COc1ccc2c(c1)[nH]c1c(=O)n(CC3CCCO3)cnc12 (stereo unspecified) | -3% | 23 | 57% | 28*
CCCc1ncc(CN2CCCC(C(=O)Nc3ccc(-c4cccc(OC)c4)cc3)C2)cn1 (stereo unspecified) | 3% | 15 | -29% | 20*
COc1cccc(N2C(=O)NC(=O)/C(=C/c3ccc([N+](=O)[O-])s3)C2=O)c1 | 7.9µM* | 15 | 0% | -2
C=CCn1cccc(C(=O)Nc2ccc(Cl)cc2)c1=O | 3% | 64* | 10% | 36*
CCc1cc2c(=O)n(Cc3ccco3)c(SCC(=O)N(C)C3CCS(=O)(=O)C3)nc2s1 (stereo unspecified) | 32µM* | 43 | -9% | 18
SMILES | Sm TGR block | Shiga inhibitor | FMDV inh | CHX counter
CC1CN(Cc2cccn2-c2ncccn2)Cc2cc(Cl)ccc2O1 (stereo unspecified) | · | · | -14% | ·
O=C1c2ccccc2-c2nnc(-c3ccc(O)cc3)cc21 | 2% | 26 | 27% | 20*
CCN(Cc1ccccc1)C(=O)CN1C(=O)CSc2ccc(S(=O)(=O)N(CC)CC)cc21 | 19% | · | -20% | ·
CC1=NN(Cc2ccccc2)C(=O)/C1=C\c1ccc(N(C)C)cc1 | 4% | 32* | 0% | 31*
CCOC(=O)Nc1ccc2c(c1)N(C(=O)N1CCN(C)CC1)c1ccccc1CC2 | 16% | -4 | -2% | 6
CCC(C)C1=CC(=Nc2c(C)n(C)n(-c3ccccc3)c2=O)C=C(C(C)CC)C1=O (stereo unspecified) | -20% | -11 | -7% | -8
COc1ccccc1-c1nn(CCC(=O)Nc2ccc(C)cc2)c2nc(C)cc(C)c12 | -4% | · | -26% | ·
COc1cc(OC)c2ccc(=O)oc2c1C(CCN1CCCC(C)C1)c1ccc2c(c1)OCO2 (stereo unspecified) | 1% | 124*! | -24% | 44*!
CCC1=NN2C(=N)/C(=C\c3ccc(SCc4ccco4)o3)C(=O)N=C2S1 | 50µM* | 1 | 31% | -4
O=C1c2ccccc2C(=O)N1/N=C/c1ccc(O)c(O)c1O | 50µM* | 55* | 8% | 24*
Cc1ccc(N2C(=O)C3C4C=CC(CNC(=S)N5CCN(c6ccccn6)CC5)(O4)C3C2=O)cc1 (stereo unspecified) | 2.8µM* | 40 | -10% | -1
COc1ccc(Br)cc1CNc1ccc(O)cc1 | 28µM* | -7 | -28% | -1
O=S(=O)(NCc1ccccc1Br)c1cccs1 | -19% | -5 | 91% | 11*
CC(C)(C)c1ccc(OCc2cnc(Cl)s2)cc1 | · | 75* | 16% | 35*
